The results in this text go back to the antibiotic and cytotoxicity screens of Wong et al. (2023).

About 3,300 (8.5%) of roughly 39,000 compounds were called active. Shown is part of a subset that was picked to be rich in actives.

For the assay, the system named is HepG2. The assay can be described thus: cytotoxicity call (relative viability < 0.9). As to conditions: 10 µM.
As for `C[C@H](CO)N1C[C@H](C)[C@H](CN(C)C(=O)NC2CCCCC2)OCCCC[C@H](C)Oc2ccc(NC(=O)NC3CCCCC3)cc2C1=O`, the cytotoxicity call was “inactive”. Regarding `O=C(OC1Cc2c(O)cc(O)cc2OC1c1ccc(O)c(O)c1)c1cc(O)c(O)c(O)c1` (stereo not drawn), the cytotoxicity call is “inactive”. Take `C[C@@H]1CN([C@@H](C)CO)C(=O)Cc2cc(NC(=O)Nc3ccccc3)ccc2O[C@H]1CN(C)Cc1ccc(C(F)(F)F)cc1`: the cytotoxicity call is “active”. For `C[C@@H]1CN([C@@H](C)CO)C(=O)c2cccc(NS(=O)(=O)c3cccs3)c2O[C@@H]1CN(C)Cc1ccc(-c2ccccc2)cc1`, the cytotoxicity call was “active”. Consider `Cc1ccc(S(=O)(=O)Nc2cccc3c2O[C@H](CN(C)S(=O)(=O)c2cccs2)[C@@H](C)CN([C@@H](C)CO)C3=O)cc1`, for which the cytotoxicity call is “inactive”. As to `Nc1cc([N+](=O)[O-])ccc1C(=O)O`, the cytotoxicity call is “inactive”. Regarding `Cc1noc(C)c1NC(=O)N(C)C[C@H]1OCCCC[C@@H](C)Oc2ccc(NC(=O)NC3CCCCC3)cc2C(=O)N([C@H](C)CO)C[C@@H]1C`, the cytotoxicity call was “active”. Turning to `Cn1c(=O)c2[nH]c(Br)nc2n(C)c1=O` [listing 1 of 2 here], the cytotoxicity call is “inactive”.

For the compound `CC1OC(OC2C(O)CC(OC3C(O)CC(OC4CCC5(C)C(CCC6C5CC(O)C5(C)C(C7=CC(=O)OC7)CCC65O)C4)OC3C)OC2C)CC(O)C1O` (stereo not drawn), the cytotoxicity call was “active”. Take `CN1C(=O)[C@@H]2CN(c3ncccn3)C[C@@H]2C12CCN(S(C)(=O)=O)CC2`: the cytotoxicity call was “inactive”. Take `O=C(Nc1ccc(-c2nc3cc(NC(=O)c4ccccc4[N+](=O)[O-])ccc3o2)cc1)c1ccccc1[N+](=O)[O-]`: the cytotoxicity call is “active”. For `CSCC[C@H](NC(=O)[C@H](Cc1c[nH]c2ccccc12)NC(=O)CNC(=O)[C@@H](NC(=O)[C@H](Cc1ccc(OS(=O)(=O)O)cc1)NC(=O)[C@H](CC(=O)O)NC(=O)[C@H](CCC(N)=O)NC(=O)[C@@H]1CCC(=O)N1)[C@@H](C)O)C(=O)N[C@@H](CC(=O)O)C(=O)N[C@@H](Cc1ccccc1)C(N)=O`, the cytotoxicity call is “inactive”. In the case of `COc1ccc(S(=O)(=O)N2C[C@H](O)COC[C@@H]3O[C@@H](CC(=O)N[C@@H]4CCN(Cc5ccccc5)C4)CC[C@H]32)cc1`, the cytotoxicity call was “inactive”. Regarding `COc1cccc(S(=O)(=O)N(C)C[C@H]2Oc3ncc(C#CC(C)C)cc3C(=O)N([C@H](C)CO)C[C@@H]2C)c1`, the cytotoxicity call is “inactive”.

With `CO[C@H]1CN(C)C(=O)c2ccc(NS(=O)(=O)c3cn(C)cn3)cc2OC[C@H](C)N(CC2CC2)C[C@H]1C`, the cytotoxicity call was “inactive”. Regarding `COc1ccc(S(=O)(=O)N(C)C[C@@H]2Oc3ccc(NC(=O)Cn4cnnn4)cc3C(=O)N([C@H](C)CO)C[C@H]2C)cc1`, the cytotoxicity call was “inactive”. In the case of `C[C@@H]1CN([C@@H](C)CO)C(=O)Cc2cc(NC(=O)c3ccncc3)ccc2O[C@@H]1CN(C)Cc1ccc2c(c1)OCO2`, the cytotoxicity call was “inactive”. With `COc1cccc(NC(=O)N(C)C[C@H]2Oc3ncc(C#Cc4ccncc4)cc3C(=O)N([C@@H](C)CO)C[C@@H]2C)c1`, the cytotoxicity call is “active”. For the compound `CCCN1C[C@H](C)[C@H](OC)CN(C)C(=O)c2ccc(NS(=O)(=O)c3cn(C)cn3)cc2OC[C@@H]1C`, the cytotoxicity call was “inactive”. The same measure for `C[C@@H]1CCCCO[C@@H](CN(C)Cc2ccc(C(F)(F)F)cc2)[C@H](C)CN([C@H](C)CO)C(=O)c2cc(NC(=O)Nc3ccc(C(F)(F)F)cc3)ccc2O1`: “inactive”. Take `C[C@H]1CCCCO[C@H](CN(C)C(=O)Nc2ccc(C(F)(F)F)cc2)[C@@H](C)CN([C@@H](C)CO)C(=O)c2cc(NS(=O)(=O)c3ccc(Cl)cc3)ccc2O1`: the cytotoxicity call is “inactive”.

With `C=C(C)C1CCC2(C(=O)O)CCC3(C)C(CCC4C5(C)CCC(O)C(C)(C)C5CCC43C)C12` (stereo not drawn), the cytotoxicity call is “inactive”. In the case of `O=C(N/N=C/c1ccc(CO)o1)c1ccccn1`, the cytotoxicity call was “inactive”.

For `COc1ccc(NC(=O)N(C)C[C@@H]2Oc3ccc(NS(=O)(=O)c4c(C)noc4C)cc3C(=O)N([C@H](C)CO)C[C@@H]2C)cc1`, the cytotoxicity call is “inactive”. With `C[C@@H]1CN([C@H](C)CO)C(=O)c2cccc(NC(=O)c3ccc(-c4nccs4)cc3)c2O[C@H]1CN(C)Cc1ccc(C(=O)Nc2ccccc2N)cc1`, the cytotoxicity call is “inactive”. The same measure for `CO[C@H]1CN(C)C(=O)c2cc(NC(=O)Nc3ccccc3)ccc2OC[C@H](C)N(C(=O)CN(C)C)C[C@H]1C`: “inactive”. Take `COCC#Cc1cnc2c(c1)C(=O)N([C@H](C)CO)C[C@@H](C)[C@@H](CN(C)C(=O)CN1CCOCC1)O2`: the cytotoxicity call is “inactive”. As for `CN1C(=O)c2cc(NC(=O)C3CCOCC3)ccc2OC[C@@H]2O[C@H](CC(=O)NCCc3ccncc3)CC[C@@H]21`, the cytotoxicity call is “inactive”. On to `N=c1c(C(=O)NC[C@H]2CCCO2)cc2c(=O)n3ccccc3nc2n1CCCN1CCOCC1`, for which the cytotoxicity call was “inactive”. With `O=C(C[C@@H]1CC[C@H]2[C@@H](COC[C@@H](O)CN2C(=O)Nc2ccc(Cl)c(Cl)c2)O1)NCc1ccc(Cl)c(Cl)c1`, the cytotoxicity call was “active”. The same measure for `C[C@@H]1CN([C@@H](C)CO)S(=O)(=O)c2ccc(C#CC3CC3)cc2O[C@H]1CN(C)C(=O)c1cccc(F)c1`: “inactive”. Consider `C[C@@H]1CN([C@@H](C)CO)C(=O)c2cc(Br)cnc2O[C@@H]1CN(C)S(=O)(=O)c1ccccc1`, for which the cytotoxicity call is “inactive”. Regarding `COC(=O)[C@H](Cc1ccccc1)N1CC2=C[C@@H]([C@@H](O)CCn3cc(C(=O)NO)nn3)n3c(=O)n(C)c(=O)n3[C@@H]2[C@@H](C2CC2)O1`, the cytotoxicity call is “inactive”. In the case of `C[C@H]1CN([C@@H](C)CO)C(=O)c2cc(NC(=O)Nc3ccc(F)cc3)ccc2O[C@@H]1CN(C)Cc1ccc(-c2ccccc2)cc1`, the cytotoxicity call is “inactive”. For the compound `Cn1c(=O)c2[nH]c(Br)nc2n(C)c1=O` [listing 2 of 2 here], the cytotoxicity call is “inactive”. Regarding `CC(C)NC(=O)Nc1ccc2c(c1)C(=O)N([C@@H](C)CO)C[C@@H](C)[C@H](CN(C)Cc1ccc(C(F)(F)F)cc1)OCCCC[C@@H](C)O2`, the cytotoxicity call is “inactive”.

For the compound `C[C@H]1CN([C@@H](C)CO)C(=O)Cc2cc(NC(=O)c3ccncc3)ccc2O[C@@H]1CN(C)S(=O)(=O)c1ccccc1`, the cytotoxicity call was “inactive”. With `Cl.O=C1CN2Cc3c(ccc(Cl)c3Cl)N=C2N1`, the cytotoxicity call was “active”.
